Only some compounds are listed: those with a hit (about 2.2% of all), similar ones and a draw of the others.
NALP3 yeast inh: NALP3 inflammasome inhibitors in reconstituted yeast, primary screen, luminescence, uHTS; Yeast reconstituted NLRP3/ASC/caspase-1, beta-gal luminescence, 24 h; inhibition, % at 10 µM; hit rate 0.39% among 330,000;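 active means inhibition of 50% or more; inactive means inhibition below 50%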
PolyA inh: polyadenylation inhibitors in yeast reporter cells, primary screen, luminescence, S. cerevisiae | hit rate 0.02% among 300,000 | activity score, % at 12 µM | AID 1875, 2009 | S. cerevisiae SKY197-pL101 polyadenylation reporter, beta-gal luminescence; efflux-impaired pdr1/pdr3 knockout yeast; score 100 = 6 SD above DMSO;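 active means lowest replicate activity score at least 50, where 100 means six control SD above control mean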;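 further: yeast exposed to compound for 9 h at 30 °C; higher score means more reporter readthrough which indicates perturbed polyadenylation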
dFosB activator: activators of delta FosB homodimer, primary screen, biochemical, fluorescence polarization, TAMRA-CDK5 oligo, single point | activation, % at 25 µM | purified delta FosB; percent of positive-control signal above neutral wells | Protein FosB (Mus musculus), P13346 | hit rate 0.99% among 340,000 | AID 493131, 2011;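 active means mean activation above about 17%, with every replicate also reaching it, limit read from the data, passing the limit was not always enough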
Target sequence (P13346 whole entry, looked up): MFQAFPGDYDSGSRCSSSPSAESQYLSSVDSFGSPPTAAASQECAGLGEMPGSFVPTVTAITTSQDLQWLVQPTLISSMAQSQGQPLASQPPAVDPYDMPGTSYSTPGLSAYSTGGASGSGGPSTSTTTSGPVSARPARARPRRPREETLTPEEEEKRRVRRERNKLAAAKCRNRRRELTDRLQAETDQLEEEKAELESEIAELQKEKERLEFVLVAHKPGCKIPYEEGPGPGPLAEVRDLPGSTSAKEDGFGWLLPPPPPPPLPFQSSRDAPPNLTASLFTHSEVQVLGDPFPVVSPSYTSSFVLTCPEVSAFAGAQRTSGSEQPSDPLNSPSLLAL
ZTA counter: ZTA (EBV) inhibition in EBNA-1 counter-screen | inhibition, % at 11 µM | hit rate 0.15% among 320,000 | ZTA-DNA binding, fluorescence polarization | P03206; in the data active means inhibition above about 33%
Target sequence (P03206 whole entry, looked up): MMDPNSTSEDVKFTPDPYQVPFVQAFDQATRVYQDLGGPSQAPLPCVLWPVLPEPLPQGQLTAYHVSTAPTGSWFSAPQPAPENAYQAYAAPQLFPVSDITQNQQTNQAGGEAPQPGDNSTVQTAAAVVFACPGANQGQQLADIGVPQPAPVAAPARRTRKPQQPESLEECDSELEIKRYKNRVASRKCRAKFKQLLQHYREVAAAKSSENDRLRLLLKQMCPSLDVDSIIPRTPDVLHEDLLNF
EBNA-1 inhibitor: EBNA-1 DNA-binding inhibitors, primary screen, biochemical, fluorescence polarization | inhibition, % at 14.8 µM | hit rate 0.34% among 300,000; in the data active means inhibition above about 28%
NALP1 yeast inh: NALP1 inflammasome inhibitors in reconstituted yeast, colorimetric, S. cerevisiae, triplicate retest | S. cerevisiae NALP1/ASC/caspase-1 growth, X-gal OD620, 72 h | hit rate 0.61% among 280,000 | AID 2071, 2009 | inhibition, % at 10 µM; in the data active means inhibition mostly above about 24%, no sharp cut-off; inactive means mostly below about 32%
Each line names hits and unclear results; the compound was inactive in the other large screens.

CCCOP(=O)(c1ccc(N(C)C)cc1)C(Nc1ccccc1)c1ccc(C)cc1 (centres undefined)	PolyA inh 59.4
CN(CC(=O)Nc1ccc(F)c(Cl)c1)S(=O)(=O)c1ccc2c(c1)n(C)c(=O)c(=O)n2C	dFosB activator 42.0
Cc1ccc(NC(=O)CNC2CCCCC2)cc1Cl	none
COc1ccc(/C=C2\SC(=N)N(c3ccc(F)cc3)C2=O)cc1OC	dFosB activator 44.5
O=C(Nc1ccc(N2CCCC2)cc1)c1cc(Br)ccc1Cl	dFosB activator 52
Cc1ccc(-c2nn(-c3ccccc3)cc2/C=N/NC(=O)c2ccncc2)o1	dFosB activator 26.2
CCn1c(CSc2nc3ccccc3[nH]2)nc2cc(C(=O)O)ccc21	none
CCOc1ccc(N(CC(=O)NCc2ccc(OC)cc2)S(C)(=O)=O)cc1	none
CCOC(=O)c1ccc(NC(=S)N(CCCN(CC)CC)Cc2ccco2)cc1	none
CC[n+]1c(/C=C2\Sc3ccccc3N2C)ccc2cccc(C)c21	NALP1 yeast inh 100.3 (no result: NALP3 yeast inh, ZTA counter, EBNA-1 inhibitor)
CC(OC(=O)CNC(=O)C12CC3CC(CC(C3)C1)C2)C(=O)Nc1ncc(Cl)cc1Cl (centres undefined)	NALP1 yeast inh 40
Cc1ccc(S(=O)(=O)NC(CC(C)C)C(=O)NCCCn2nc(C)cc2C)cc1 (centres undefined)	none (no result: PolyA inh, EBNA-1 inhibitor, NALP1 yeast inh)
Cc1ccc(-c2nc(CS(=O)CC(=O)NCc3ccco3)c(C)o2)cc1 (centres undefined)	none
O=C(/C=C/c1ccc([N+](=O)[O-])cc1)Nc1cccc(C(=O)Nc2ccccc2C(=O)O)c1	NALP1 yeast inh 27.8 (no result: NALP3 yeast inh)
Cc1ccc(Cn2c(CN(C)Cc3ccccc3)nc3c2c(=O)n(C)c(=O)n3C)cc1	none
Cc1ccc(NC(=O)c2cc(-c3ccc(C)c(C)c3O)n[nH]2)cc1C	dFosB activator 22.6
COc1ccc2no[n+]([O-])c2c1	PolyA inh 73 (no result: dFosB activator)
CN1CCc2c(sc(NC(=O)c3ccc(S(=O)(=O)N4CCCCCC4)cc3)c2C(N)=O)C1	dFosB activator 54
COc1ccc(C2=CC(=O)C[C@H](c3ccc(F)cc3)C2)c(OC)c1	none (no result: PolyA inh, EBNA-1 inhibitor, NALP1 yeast inh)
CC1=CC(=O)C=C(C)C1=NOS(=O)(=O)c1ccccc1	NALP1 yeast inh 104.3 (no result: NALP3 yeast inh, ZTA counter, EBNA-1 inhibitor)
O=C(CC(C(=O)O)c1ccc(Cl)cc1)c1ccc(Cl)c(Cl)c1 (centres undefined)	none
Cc1cccc(OCC(=O)Nc2nccs2)c1C	NALP1 yeast inh 38
Nc1nc(NCCOCCO)nc(Nc2cccc(F)c2)c1[N+](=O)[O-]	none (no result: ZTA counter, EBNA-1 inhibitor)
O=C(NCCCN1CCCC1=O)c1cccc(S(=O)(=O)Nc2ccc(Br)cc2)c1	none (no result: NALP1 yeast inh)
Cc1cccc(C)c1NC(=O)Cn1nc(C)n2cccc2c1=O	none
COc1ccc(CSc2nnc(NC(C)=O)s2)cc1[N+](=O)[O-]	none (no result: NALP3 yeast inh, PolyA inh, ZTA counter, EBNA-1 inhibitor)
CCc1ccc(NC(=O)CSc2nccn(-c3ccc4c(c3)OCCO4)c2=O)cc1	none (no result: ZTA counter, EBNA-1 inhibitor, NALP1 yeast inh)
O=C(Nc1ccc(N2CCCC2)cc1)c1ccc(Br)o1	dFosB activator 40
COc1ccccc1CN1CCN(Cc2nc(-c3cccs3)no2)CC1	PolyA inh inconclusive, NALP1 yeast inh 22
CC(C)N1CCc2c(sc(NC(=O)c3ccc(C(=O)c4ccccc4)cc3)c2C(N)=O)C1	dFosB activator 29
O=S(=O)(CCN1CCOCC1)c1ccc(OC(F)(F)F)cc1	none
O=C(N/N=C/c1ccc(-c2cccc(C(F)(F)F)c2)o1)c1ccccc1Br	none
COc1cc(/C=C2\SC(=S)N(C(C(=O)O)c3ccccc3)C2=O)ccc1O (centres undefined)	dFosB activator 23
COc1ccc(OCC(=O)Nc2cc(-c3nn4c(C)nnc4s3)ccc2C)cc1	none
COc1ccc(C(=O)OCC(=O)c2ccc3c(c2)NC(=O)CO3)cc1OC	dFosB activator inconclusive (no result: PolyA inh, ZTA counter, EBNA-1 inhibitor, NALP1 yeast inh)
CSCCC(NS(=O)(=O)c1ccc(Cl)cc1)C(=O)OCC(=O)N(C(C)C)C(C)C (centres undefined)	NALP1 yeast inh 35.2
O=C(N/N=C/c1cccnc1)c1ccccc1Cl	none
COc1cc(-c2nc3ccccc3s2)ccc1O	none
c1cc2c3c(cccc3c1)NC1(CCCCC1)N2	dFosB activator 40.3
CN=C1SC(CC(=O)Nc2ccccc2F)C(=O)N1/N=C/c1ccc(O)c(OC)c1 (centres undefined)	none
CN1CCN(c2ccc(NC(=O)c3ccc(-c4ccc(Br)cc4)o3)cc2)CC1	dFosB activator 41
Cc1cc(C)cc(OCC(=O)Nc2ccc(N3CCCC3)cc2)c1	dFosB activator 65
C/C(=N\OC(=O)c1ccc(Br)cc1)c1ccccn1	none
Cc1cc(C)c(S(=O)(=O)N2CCCCC2CCNC(=O)C(=O)NC2CC2)c(C)c1 (centres undefined)	none (no result: NALP1 yeast inh)
O=C(NNC(=O)c1ccccc1O)c1cccc(Br)c1	none
CC1=Nc2cccc3cccc(c23)N1	none
N/C(=N\OC(=O)CCC1CCCC1)c1ccc([N+](=O)[O-])cc1	none
Cc1cccc(N2C(=O)CSC23CCCCC3)c1	NALP1 yeast inh 35.4
Cc1cnc(C(=O)Nc2ccc(F)c(F)c2)cn1	none
Cc1ccc(CNS(=O)(=O)NCc2ccc(Cl)cc2)cc1	none
CCOC(=O)c1cnc2ccc(OC)cc2c1Nc1ccc(N2CCN(C)CC2)cc1	dFosB activator 35.9 (no result: ZTA counter, EBNA-1 inhibitor)
CCOc1ccc(N2C(=O)CC(N)C2=O)cc1 (centres undefined)	NALP1 yeast inh 94.3 (no result: PolyA inh)
Cc1cc(N2CCN(C)CC2)nc2ccc(NC(=O)c3ccc(Br)o3)cc12	NALP1 yeast inh 38
C=CCNc1nnc(Cc2ccc(C(C)C)cc2)c(=O)[nH]1	none
COc1ccc([N+](=O)[O-])cc1N(CC(O)CN1CCCCC1)S(=O)(=O)c1ccccc1 (centres undefined)	NALP1 yeast inh 24.7 (no result: PolyA inh)
COc1ccccc1N1CCN(S(=O)(=O)c2ccc(F)cc2)CC1	none
c1cc2c3c(cccc3c1)NC1(CCCCCC1)N2	dFosB activator 22.5
CC1CN(S(=O)(=O)c2ccc(CN3C(=O)c4cccnc4C3=O)s2)c2ccccc2O1 (centres undefined)	none
O=P(O)(CCc1ccccn1)CN1CCOCC1	NALP1 yeast inh 39.0
COc1ccc(CCNC(=O)Cn2nnc(C(=O)Nc3cccc(C)c3C)c2N)cc1OC	none
O=C1C=CCC(/C=C/c2ccccc2)O1 (centres undefined)	NALP1 yeast inh 47 (no result: dFosB activator)
CCCOC(=O)c1ccc(NC(=O)Oc2ccccc2)cc1	NALP1 yeast inh 22.3

Compound activity deposited in PubChem by several laboratories.
